# Measurements from the supplement of paper PMC10849652.
# About 7,900 targets were measured; listed, in parts, are those with a hit and a random draw of the rest. About 0.6% of all pairs of compound and target were hits. A number with no mark means an inactive call.
# Compound: O=C(CCCCCCC(=O)Nc1ccccc1)NO [vorinostat]
# Test: log2 fold change, soluble protein after heating vs DMSO (PISA); higher = thermal stabilisation; K562 cells, 10 uM, 30 min; active = over 0.2 and 3.5 SD of the protein, either way, in both replicates (recomputed)
# Outline: (§1)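 K562 cells at 2×10^6 cells/mL were exposed to 10 μM compound for 30 min, then aliquots were heated for 3 min across 48°C-58°C, pooled, and extracted in PBS containing 0.5% NP-40 at 4°C. The supernatant after 21,000xg for 90 min was taken as soluble protein and measured by TMTpro 16plex LC-MS/MS with channel sums equalised. Thermal stability is reported relative to control samples, with values from duplicates. Fold changes are given on a log2 scale.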
# UniProt O43847, sequence (O43847 whole entry, looked up): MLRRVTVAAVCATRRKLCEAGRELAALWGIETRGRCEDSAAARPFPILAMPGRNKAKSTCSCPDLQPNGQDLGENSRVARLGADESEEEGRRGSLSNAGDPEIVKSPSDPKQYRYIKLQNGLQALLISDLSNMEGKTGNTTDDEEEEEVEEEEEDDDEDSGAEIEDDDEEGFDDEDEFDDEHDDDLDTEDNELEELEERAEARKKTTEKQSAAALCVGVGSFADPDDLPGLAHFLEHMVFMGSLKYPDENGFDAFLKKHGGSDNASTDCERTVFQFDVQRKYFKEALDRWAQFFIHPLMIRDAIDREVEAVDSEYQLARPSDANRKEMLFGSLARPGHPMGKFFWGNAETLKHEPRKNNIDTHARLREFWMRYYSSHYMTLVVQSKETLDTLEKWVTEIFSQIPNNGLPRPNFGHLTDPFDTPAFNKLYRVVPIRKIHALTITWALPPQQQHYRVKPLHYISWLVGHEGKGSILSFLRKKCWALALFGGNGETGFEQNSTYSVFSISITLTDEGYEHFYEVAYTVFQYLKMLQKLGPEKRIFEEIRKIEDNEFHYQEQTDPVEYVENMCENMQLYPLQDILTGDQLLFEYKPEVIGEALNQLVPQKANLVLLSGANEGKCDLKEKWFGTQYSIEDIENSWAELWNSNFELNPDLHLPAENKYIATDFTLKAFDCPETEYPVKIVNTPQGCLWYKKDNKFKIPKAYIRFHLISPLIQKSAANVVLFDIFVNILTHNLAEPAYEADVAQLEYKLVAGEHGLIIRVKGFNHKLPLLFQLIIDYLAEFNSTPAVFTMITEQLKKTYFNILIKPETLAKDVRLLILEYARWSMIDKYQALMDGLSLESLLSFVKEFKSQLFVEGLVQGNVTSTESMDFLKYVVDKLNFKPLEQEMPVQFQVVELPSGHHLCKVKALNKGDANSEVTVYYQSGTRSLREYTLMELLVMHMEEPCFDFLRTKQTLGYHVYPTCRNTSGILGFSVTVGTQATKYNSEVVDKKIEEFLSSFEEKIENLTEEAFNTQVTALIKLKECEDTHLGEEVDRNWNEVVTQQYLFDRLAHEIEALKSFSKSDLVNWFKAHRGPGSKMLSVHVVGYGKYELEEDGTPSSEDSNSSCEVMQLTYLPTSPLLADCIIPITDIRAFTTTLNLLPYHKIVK
# UniProt Q92692, sequence (Q92692 whole entry, looked up): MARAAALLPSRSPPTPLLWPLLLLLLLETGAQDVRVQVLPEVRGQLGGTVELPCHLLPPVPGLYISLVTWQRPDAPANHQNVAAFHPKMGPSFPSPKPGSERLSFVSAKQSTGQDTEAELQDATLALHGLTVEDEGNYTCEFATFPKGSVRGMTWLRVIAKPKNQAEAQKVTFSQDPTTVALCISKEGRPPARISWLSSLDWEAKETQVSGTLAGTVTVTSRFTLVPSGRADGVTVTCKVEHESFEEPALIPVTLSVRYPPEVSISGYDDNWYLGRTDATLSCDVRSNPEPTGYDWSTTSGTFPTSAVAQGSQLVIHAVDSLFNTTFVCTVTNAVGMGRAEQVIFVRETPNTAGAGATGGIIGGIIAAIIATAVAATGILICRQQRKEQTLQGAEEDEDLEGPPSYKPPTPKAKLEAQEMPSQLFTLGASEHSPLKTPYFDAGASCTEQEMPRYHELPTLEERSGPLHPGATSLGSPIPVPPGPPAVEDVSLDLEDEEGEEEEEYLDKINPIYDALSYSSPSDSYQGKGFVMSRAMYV
# UniProt Q9UH92, sequence (Q9UH92 whole entry, looked up): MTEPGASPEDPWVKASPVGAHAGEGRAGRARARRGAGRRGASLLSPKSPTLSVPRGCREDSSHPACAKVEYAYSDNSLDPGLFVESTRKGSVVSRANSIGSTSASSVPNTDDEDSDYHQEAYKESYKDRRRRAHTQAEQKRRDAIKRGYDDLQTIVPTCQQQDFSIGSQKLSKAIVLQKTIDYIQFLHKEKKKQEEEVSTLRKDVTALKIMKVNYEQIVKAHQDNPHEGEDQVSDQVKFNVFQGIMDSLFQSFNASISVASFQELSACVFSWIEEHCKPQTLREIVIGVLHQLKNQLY
# UniProt Q9BT67, sequence (Q9BT67 whole entry, looked up): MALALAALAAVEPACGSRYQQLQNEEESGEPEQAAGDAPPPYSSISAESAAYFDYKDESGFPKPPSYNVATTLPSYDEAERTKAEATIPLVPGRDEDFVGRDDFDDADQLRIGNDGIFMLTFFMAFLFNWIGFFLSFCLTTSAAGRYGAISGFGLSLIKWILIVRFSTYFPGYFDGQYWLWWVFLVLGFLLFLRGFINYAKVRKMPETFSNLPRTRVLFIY
# UniProt P52948, sequence (P52948 whole entry, looked up): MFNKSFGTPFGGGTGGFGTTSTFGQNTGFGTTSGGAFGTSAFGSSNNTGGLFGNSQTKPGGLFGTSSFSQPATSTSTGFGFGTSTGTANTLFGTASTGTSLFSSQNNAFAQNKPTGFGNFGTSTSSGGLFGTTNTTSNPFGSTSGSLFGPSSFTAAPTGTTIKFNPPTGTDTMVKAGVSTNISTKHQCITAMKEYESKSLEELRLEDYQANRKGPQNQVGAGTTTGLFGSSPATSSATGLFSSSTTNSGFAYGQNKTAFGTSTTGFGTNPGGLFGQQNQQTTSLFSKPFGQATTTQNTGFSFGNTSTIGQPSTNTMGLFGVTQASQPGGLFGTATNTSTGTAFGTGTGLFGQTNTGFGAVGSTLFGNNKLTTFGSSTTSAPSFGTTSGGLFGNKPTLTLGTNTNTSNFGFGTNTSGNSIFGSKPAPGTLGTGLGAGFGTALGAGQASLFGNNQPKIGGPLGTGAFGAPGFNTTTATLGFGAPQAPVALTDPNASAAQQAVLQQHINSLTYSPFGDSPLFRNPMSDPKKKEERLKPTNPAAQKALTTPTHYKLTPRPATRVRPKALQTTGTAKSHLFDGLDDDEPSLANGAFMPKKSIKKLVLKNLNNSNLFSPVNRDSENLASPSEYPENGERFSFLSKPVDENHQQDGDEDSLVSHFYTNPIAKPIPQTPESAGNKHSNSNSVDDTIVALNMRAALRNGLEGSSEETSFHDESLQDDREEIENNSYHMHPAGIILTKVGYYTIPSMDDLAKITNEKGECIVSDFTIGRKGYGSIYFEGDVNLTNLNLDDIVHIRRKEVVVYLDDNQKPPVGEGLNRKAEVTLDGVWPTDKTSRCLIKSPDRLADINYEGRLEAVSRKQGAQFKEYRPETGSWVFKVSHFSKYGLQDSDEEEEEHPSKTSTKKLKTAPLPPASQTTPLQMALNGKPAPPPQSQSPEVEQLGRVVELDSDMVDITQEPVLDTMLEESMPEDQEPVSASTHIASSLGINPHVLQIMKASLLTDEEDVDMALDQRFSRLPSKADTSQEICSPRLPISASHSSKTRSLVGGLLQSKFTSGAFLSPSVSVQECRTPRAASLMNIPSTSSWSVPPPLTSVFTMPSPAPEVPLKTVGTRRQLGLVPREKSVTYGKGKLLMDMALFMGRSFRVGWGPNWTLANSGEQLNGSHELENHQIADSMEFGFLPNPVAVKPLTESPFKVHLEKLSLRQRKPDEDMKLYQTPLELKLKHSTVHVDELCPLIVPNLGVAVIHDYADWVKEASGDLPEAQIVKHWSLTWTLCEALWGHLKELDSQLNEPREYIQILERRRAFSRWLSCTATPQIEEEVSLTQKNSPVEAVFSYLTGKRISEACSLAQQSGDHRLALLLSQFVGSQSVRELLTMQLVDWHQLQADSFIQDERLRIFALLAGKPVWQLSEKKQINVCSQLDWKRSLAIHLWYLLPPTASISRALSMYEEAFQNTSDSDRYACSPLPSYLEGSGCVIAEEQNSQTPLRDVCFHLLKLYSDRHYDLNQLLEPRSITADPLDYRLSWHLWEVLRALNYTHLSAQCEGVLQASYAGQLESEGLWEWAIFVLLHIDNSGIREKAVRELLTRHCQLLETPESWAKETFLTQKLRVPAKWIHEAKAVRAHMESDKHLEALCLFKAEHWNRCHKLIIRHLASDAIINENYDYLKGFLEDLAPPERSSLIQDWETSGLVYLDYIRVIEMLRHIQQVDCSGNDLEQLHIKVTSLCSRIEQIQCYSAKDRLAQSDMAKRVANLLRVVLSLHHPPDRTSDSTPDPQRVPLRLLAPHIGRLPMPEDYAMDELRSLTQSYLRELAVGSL
# UniProt Q9BS92, sequence (Q9BS92 whole entry, looked up): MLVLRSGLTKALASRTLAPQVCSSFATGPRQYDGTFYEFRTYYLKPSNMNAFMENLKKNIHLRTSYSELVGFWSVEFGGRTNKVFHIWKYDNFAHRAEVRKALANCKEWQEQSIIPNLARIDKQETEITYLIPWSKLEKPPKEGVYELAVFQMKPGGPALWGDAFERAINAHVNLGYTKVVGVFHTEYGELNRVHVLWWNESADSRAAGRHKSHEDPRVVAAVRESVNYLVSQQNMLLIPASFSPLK
# UniProt P04181, sequence (P04181 whole entry, looked up): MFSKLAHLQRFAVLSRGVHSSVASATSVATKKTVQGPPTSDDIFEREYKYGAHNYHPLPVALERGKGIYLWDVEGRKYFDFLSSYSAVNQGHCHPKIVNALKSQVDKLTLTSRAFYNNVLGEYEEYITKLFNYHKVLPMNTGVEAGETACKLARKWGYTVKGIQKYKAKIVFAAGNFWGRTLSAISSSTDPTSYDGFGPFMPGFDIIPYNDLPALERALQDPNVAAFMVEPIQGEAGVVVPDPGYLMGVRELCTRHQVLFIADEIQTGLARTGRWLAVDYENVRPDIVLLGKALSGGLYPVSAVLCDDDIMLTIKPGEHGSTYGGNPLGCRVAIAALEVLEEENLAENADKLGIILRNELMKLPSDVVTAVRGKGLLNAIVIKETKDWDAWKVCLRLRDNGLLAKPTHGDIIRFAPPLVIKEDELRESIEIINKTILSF
# UniProt P40261, sequence (P40261 whole entry, looked up): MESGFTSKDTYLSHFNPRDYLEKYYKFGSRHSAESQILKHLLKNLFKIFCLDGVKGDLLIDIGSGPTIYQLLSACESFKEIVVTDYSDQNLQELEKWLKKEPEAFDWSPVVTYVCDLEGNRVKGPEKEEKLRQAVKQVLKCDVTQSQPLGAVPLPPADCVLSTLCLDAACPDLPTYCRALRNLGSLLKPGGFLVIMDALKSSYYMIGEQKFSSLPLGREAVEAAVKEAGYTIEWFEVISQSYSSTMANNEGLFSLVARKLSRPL
row,Target,log2 fold change
1,NMU (UniProt P48645),0.041
2,NIPSNAP3B (UniProt Q9BS92),-0.064
3,NFYB (UniProt P25208),-0.038
4,MYLK (UniProt Q15746),-0.059
5,NAP1L1 (UniProt B7Z9C2),0.23
6,NAGPA (UniProt Q9UK23),-0.122
7,NNMT (UniProt P40261),0.128
8,NKAP (UniProt Q8N5F7),0.019
9,MMADHC (UniProt Q9H3L0),0.157
10,OGFOD2 (UniProt Q6N063),-0.313
11,OVCA2 (UniProt Q8WZ82),0.08
12,NUP160 (UniProt Q12769),0.05
13,NPM3 (UniProt O75607),-0.023
14,P4HA2 (UniProt O15460),-0.047
15,"NA, A0A494C071",0
16,MOB2 isoform 3 (UniProt Q70IA6),0.044
17,MT-ND2 (UniProt P03891),0.036
18,NRDC isoform 2 (UniProt O43847),0.04
19,"NA, A0A2R8Y3M9",0.372
20,MRFAP1 (UniProt Q9Y605),0.15

row,Target,log2 fold change
1,NCBP2AS2 (UniProt Q69YL0),0.024
2,OAT (UniProt P04181),0.129
3,MON1A (UniProt Q86VX9),0.017
4,NDFIP1 (UniProt Q9BT67),-0.051
5,NME2P1 (UniProt O60361),0.036
6,MOB3B (UniProt Q86TA1),-0.049
7,MYO19 (UniProt Q96H55),0.029
8,MYH16 (UniProt Q9H6N6),0.291
9,ORC5 (UniProt O43913),0.139
10,MSL1 (UniProt Q68DK7),0.104
11,NDUFB1 (UniProt O75438),0.108
12,NUMBL (UniProt Q9Y6R0),0.078
13,NELFCD (UniProt Q8IXH7),0.234
14,MTFR1L (UniProt Q9H019),0.356
15,NUP98 (UniProt P52948),0.052
16,NECTIN2 isoform 2 (UniProt Q92692),0.087
17,MRPS16 (UniProt Q9Y3D3),0.133
18,MLX (UniProt Q9UH92),0.095
19,OPHN1 (UniProt O60890),0.128

# Compound: O=C(CCCCCCNC(=O)c1cnc(N(c2ccccc2)c2ccccc2Cl)nc1)NO [citarinostat]
# Test: as above
# Outline: as §1
row,Target,log2 fold change
1,NMU (UniProt P48645),0.043
2,NIPSNAP3B (UniProt Q9BS92),0.137
3,NFYB (UniProt P25208),-0.006
4,MYLK (UniProt Q15746),-0.089
5,NAP1L1 (UniProt B7Z9C2),0.068
6,NAGPA (UniProt Q9UK23),0.074
7,NNMT (UniProt P40261),-0.023
8,NKAP (UniProt Q8N5F7),0.099
9,MMADHC (UniProt Q9H3L0),0.141
10,OGFOD2 (UniProt Q6N063),0.036
11,OVCA2 (UniProt Q8WZ82),-0.085
12,NUP160 (UniProt Q12769),0.018
13,NPM3 (UniProt O75607),-0.059
14,P4HA2 (UniProt O15460),-0.019
15,"NA, A0A494C071",0.023
16,NRDC isoform 2 (UniProt O43847),0.024
17,MRFAP1 (UniProt Q9Y605),0.133
18,NCBP2AS2 (UniProt Q69YL0),0
19,OAT (UniProt P04181),0.131
20,MON1A (UniProt Q86VX9),0.161
21,NDFIP1 (UniProt Q9BT67),0.025
22,NME2P1 (UniProt O60361),-0.114
23,ORC5 (UniProt O43913),0.039
24,MSL1 (UniProt Q68DK7),0.047
25,NDUFB1 (UniProt O75438),-0.026
26,NUP98 (UniProt P52948),0.028
27,NECTIN2 isoform 2 (UniProt Q92692),0.108
28,MRPS16 (UniProt Q9Y3D3),0.057
29,MLX (UniProt Q9UH92),0.139
30,OPHN1 (UniProt O60890),0.021

# Compound: O=C(O)c1ccc2c(c1)nc(Nc1cccc(Cl)c1)c1ccncc12 [silmitasertib]
# Test: as above
# Outline: as §1
row,Target,log2 fold change
1,NIPSNAP3B (UniProt Q9BS92),-0.022
2,NFYB (UniProt P25208),0.043
3,MYLK (UniProt Q15746),0.175
4,NAP1L1 (UniProt B7Z9C2),0.001
5,NAGPA (UniProt Q9UK23),-0.237
6,NNMT (UniProt P40261),0.013
7,NKAP (UniProt Q8N5F7),-0.132
8,MMADHC (UniProt Q9H3L0),0.031
9,OGFOD2 (UniProt Q6N063),0.097
10,OVCA2 (UniProt Q8WZ82),0.206
11,NUP160 (UniProt Q12769),0.075
12,NPM3 (UniProt O75607),0.137
13,P4HA2 (UniProt O15460),0.025
14,"NA, A0A494C071",0.212
15,MOB2 isoform 3 (UniProt Q70IA6),0.062
16,MT-ND2 (UniProt P03891),-0.01
17,NRDC isoform 2 (UniProt O43847),0.025

row,Target,log2 fold change
1,MRFAP1 (UniProt Q9Y605),-0.019
2,NCBP2AS2 (UniProt Q69YL0),0.024
3,OAT (UniProt P04181),-0.036
4,MON1A (UniProt Q86VX9),-0.157
5,NDFIP1 (UniProt Q9BT67),0.27
6,NME2P1 (UniProt O60361),0.048
7,MOB3B (UniProt Q86TA1),-0.023
8,MYH16 (UniProt Q9H6N6),-0.044
9,ORC5 (UniProt O43913),-0.072
10,MSL1 (UniProt Q68DK7),-0.152
11,NDUFB1 (UniProt O75438),-0.014
12,NUMBL (UniProt Q9Y6R0),-0.037
13,NUP98 (UniProt P52948),0.072
14,NECTIN2 isoform 2 (UniProt Q92692),-0.039
15,MRPS16 (UniProt Q9Y3D3),-0.063
16,MLX (UniProt Q9UH92),-0.091
17,OPHN1 (UniProt O60890),0.031
